The test system of test [1] is XIP peptide (Xip251-270) binding. As to the kind of experiment: small-molecule binders of XIP peptide, primary screen, biochemical, small-molecule microarray, fluorescence 635/667 nm, 0.1 µg/mL protein (AID 1182). The following applies: fluorescent protein binding, 635 nm, higher = more signal, called active from +8 up or from −8 down.
The test system of another test is XIP peptide (Xip251-270). Nature of the test: small-molecule binders of XIP peptide, primary screen, biochemical, small-molecule microarray, fluorescence 635/667 nm, 0.5 µg/mL protein (AID 1183). The conditions noted are these: small-molecule microarray binding, fluorescence 635 nm; higher = more signal.
Test [2] is described as follows: Plasmodium falciparum growth inhibition, primary screen, strain 3D7, DAPI fluorescence, 100 nL (AID 1184).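 Further: parasites grown inside human red blood cells in medium with human serum.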 The following applies: P. falciparum 3D7 growth, 3 d, higher = more signal.
Test [3] has as its target Homeobox protein Hox-A13 (Mus musculus) (UniProt Q62424). As to the kind of experiment: inhibitors of HoxA13-DNA binding, primary screen, biochemical, fluorescence polarization, labeled oligonucleotide (AID 1185). The following applies: 15 min, higher = more signal, called active from +8 up or from −8 down. (In fluorescence polarisation assays a small probe gives low polarisation when free and higher when bound to something large.)

The nature of test [4]: inhibitors of hydroxyurea-induced Chk1 phosphorylation, primary screen, imaging, HeLa, phospho-Chk1 antibody, percent positive cells (AID 1186). The conditions noted are these: hydroxyurea-induced phospho-Chk1 immunofluorescence imaging, higher = more signal.
Test [5] in a line: inhibitors of hydroxyurea-induced Chk1 phosphorylation, primary screen, imaging, HeLa, phospho-Chk1 nuclear intensity (AID 1187). The following applies: hydroxyurea-induced phospho-Chk1 immunofluorescence imaging, higher = more signal.

Each structure is given as a SMILES string. Active and inactive are the calls of the source. Unless noted, how the calls were made is not given here.

Sequence of Homeobox protein Hox-A13 (Mus musculus) (Q62424 whole entry, looked up): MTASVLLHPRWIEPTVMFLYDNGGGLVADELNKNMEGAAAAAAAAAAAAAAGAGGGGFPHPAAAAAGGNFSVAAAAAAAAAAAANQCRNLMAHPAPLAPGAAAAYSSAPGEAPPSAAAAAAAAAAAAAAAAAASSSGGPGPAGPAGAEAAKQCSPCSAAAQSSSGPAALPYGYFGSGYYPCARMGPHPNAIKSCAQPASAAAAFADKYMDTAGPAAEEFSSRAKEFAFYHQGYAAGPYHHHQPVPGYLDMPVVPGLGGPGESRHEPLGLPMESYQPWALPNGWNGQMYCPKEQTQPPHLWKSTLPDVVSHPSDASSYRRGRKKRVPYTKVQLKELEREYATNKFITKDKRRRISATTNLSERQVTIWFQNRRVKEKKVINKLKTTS

Turning to `C=CCOC(=O)[C@@H]1[C@H]2C(=O)O[C@H](c3ccccc3)[C@H](c3ccccc3)N2[C@H](c2ccc(OCCOC(=O)[C@H]3C[C@H]4C(=O)N[C@@H](CCCCN(C)C)C(=O)N4[C@H]3c3cccc(OCCO)c3)cc2)[C@@]12C(=O)Nc1ccc(I)cc12`, the figures for the composite z-score (in test [1]; in the test on XIP peptide (Xip251-270)) were 1.78 (inactive) and 0.817, respectively. The z-score in test [2] was -1.65; in test [3], -0.599 (inactive); in test [4] it was -0.426 (inactive); in test [5] it was -0.588 (inactive).

In the case of `COCCCNC(=O)[C@@]1(Sc2ccc(C)cc2)CC(=O)N(Cc2cc(C(F)(F)F)cc(C(F)(F)F)c2)[C@@H]1c1ccc(CO)cc1`, the composite z-score in test [1] was 0.451 (inactive); with XIP peptide (Xip251-270) it was 0.634. Further, the z-score in test [2] is -0.0611; in test [3], -0.737 (inactive); in test [4], 0.155 (inactive); in test [5] it was 0.0411 (inactive).

Regarding `O=C1O[C@@H](c2ccccc2)[C@@H](c2ccccc2)N2[C@@H](c3ccccc3OCCO)[C@]3(C(=O)Nc4ccccc43)[C@@H](C(=O)NC[C@H](O)c3ccccc3)[C@H]12`, the composite z-score in test [1] was 1.42 (inactive); in the test with XIP peptide (Xip251-270) it was -0.303. Moreover, the z-score is -0.692 in test [2], -5.34 (inactive) in test [3], -0.152 (inactive) in test [4] and -0.169 (inactive) in test [5].

With `C=C(C(=O)CC[C@H](OC(=O)c1cccnc1)c1ccc(CO)o1)C(C)C`, the composite z-score is 1.43 (inactive) in test [1] and 0.62 with XIP peptide (Xip251-270). For the same molecule, the z-score in test [2] was 0.566; in test [3] it was -5.25 (inactive); in test [4], 0.286 (inactive); in test [5], -0.0632 (inactive).

`O=C1OC[C@@H](c2ccccc2)N2CC(/C=C/c3ccccc3)=CC12` (stereo partly specified): the composite z-score was 0.587 (inactive) in test [1] and 0.0221 in the test on XIP peptide (Xip251-270). Also, the z-score is 0.643 in test [2], -1.36 (inactive) in test [3], -0.303 (inactive) in test [4] and -0.493 (inactive) in test [5].

Consider `NC(=O)NCC#Cc1ccc2c(c1)[C@]1(C(=O)N2)[C@H](C(=O)O)[C@H]2C(=O)O[C@H](c3ccccc3)[C@H](c3ccccc3)N2[C@@H]1c1ccccc1OCCO`, for which the figures for the composite z-score (in test [1]; in the test with XIP peptide (Xip251-270)) were 0.638 (inactive) and 0.823, respectively. Also, the z-score was 0.828 in test [2], -5.72 (inactive) in test [3], -0.0005 (inactive) in test [4] and 0.287 (inactive) in test [5].

Consider `C[C@H]1ON(c2ccc(C(=O)OC(C)(C)C)cc2)[C@@H](c2ccc(O)cc2)[C@@H]1C(=O)N1C(=O)OC[C@@H]1c1ccccc1`, for which the composite z-score in test [1] was 0.0197 (inactive); in the test on XIP peptide (Xip251-270), 0.446. For the same molecule, the z-score in test [2] was -1.47; in test [3], -4.21 (inactive); in test [4] it was 0.148 (inactive); in test [5], 0.062 (inactive).

As for `CO[C@H]1O[C@H](CO)[C@@H](OC(=O)Nc2ccc(C(F)(F)F)cc2)[C@H](OC(=O)Nc2ccc3c(c2)OCO3)[C@H]1OC(=O)Nc1ccc2c(c1)OCO2`, the composite z-score was 1.22 (inactive) in test [1] and 0.898 with XIP peptide (Xip251-270). For the same molecule, the z-score is -1.76 in test [2], -3.94 (inactive) in test [3], -0.318 (inactive) in test [4] and -0.559 (inactive) in test [5].

As for `O=C1C2C=CC(C(O)c3cc(C(F)(F)F)cc(C(F)(F)F)c3)N(Nc3ccc([N+](=O)[O-])cc3)C2C(=O)N1c1ccccc1` (stereo unspecified), the composite z-score is 0.131 (inactive) in test [1] and 0.802 in the test with XIP peptide (Xip251-270). In addition, the z-score in test [2] is -0.945; in test [3], -3.06 (inactive); in test [4], -0.198 (inactive); in test [5], -0.331 (inactive).

For the molecule `Cc1ccc(S[C@]2(C(=O)NCC(C)C)CC(=O)N(Cc3ccccc3Cl)[C@@H]2c2ccc(CO)cc2I)cc1`, the values for the composite z-score (in test [1]; in the test with XIP peptide (Xip251-270)) were 2.28 (inactive) and 0.157, respectively. For the same molecule, the z-score in test [2] is -0.548; in test [3], -2.97 (inactive); in test [4] it was -0.346 (inactive); in test [5], -0.237 (inactive).

As to `[N-]=[N+]=NCc1ccccc1[C@H]1OC(c2ccc(OCCCO)cc2)=N[C@@]1(CCS(=O)(=O)c1ccccc1)C(N)=O`, the composite z-score in test [1] was 1 (inactive); in the test with XIP peptide (Xip251-270), 0.558. Also, the z-score was -1.09 in test [2], -3.46 (inactive) in test [3], 0.163 (inactive) in test [4] and 0.0372 (inactive) in test [5].

For the molecule `CC1CC/C=C\[C@H]2OC34C=CCN(c5ccc6ccccc6c5)C(=O)[C@H]3N(C(CO)C(C)C)C(=O)[C@@H]4C2C(=O)O1` (stereo partly specified), the results for the composite z-score (in test [1]; with XIP peptide (Xip251-270)) were 0.17 (inactive) and -0.0558, respectively. For the same molecule, the z-score was -0.571 in test [2], -6.57 (inactive) in test [3], 0.174 (inactive) in test [4] and 0.604 (inactive) in test [5].

Turning to `[N-]=[N+]=Nc1ccccc1C[C@]1(C(=O)NCc2ccccc2)N=C(c2ccc(OCCCO)cc2)O[C@H]1c1ccccc1`, the composite z-score was 0.222 (inactive) in test [1] and 0.813 in the test with XIP peptide (Xip251-270). Further, the z-score was -2.07 in test [2], -0.801 (inactive) in test [3], 0.0726 (inactive) in test [4] and 0.176 (inactive) in test [5].

Turning to `NC(=O)N1C(=O)C2C(C1=O)C1C=C(CCCO)C2C(c2cccs2)N1Cc1cc2c(cc1Br)OCO2` (stereo unspecified), the figures for the composite z-score (in test [1]; with XIP peptide (Xip251-270)) were 0.0706 (inactive) and 0.231, respectively. Moreover, the z-score in test [2] is 0.376; in test [3] it was -5.04 (inactive); in test [4], 0.164 (inactive); in test [5], 0.509 (inactive).

With `C=CC[C@]12N=C(c3ccc(OCCCO)cc3)O[C@H]1c1ccccc1N(C)C2=O`, the composite z-score in test [1] is 2.91 (inactive); in the test with XIP peptide (Xip251-270), 0.842. Further, the z-score in test [2] was -2.33; in test [3], -4.31 (inactive); in test [4], -0.0503 (inactive); in test [5], -0.394 (inactive).

On to `CC(C)C(O)C1C=CC2C(=O)N(C)C(=O)C2N1Nc1ccccc1` (stereo unspecified), for which the composite z-score was 0.292 (inactive) in test [1] and 0.655 in the test with XIP peptide (Xip251-270). For the same molecule, the z-score is 0.771 in test [2], -1.81 (inactive) in test [3], 0.331 (inactive) in test [4] and 0.193 (inactive) in test [5].

For `COCCCNC(=O)[C@]1(Cc2ccccc2CN=[N+]=[N-])N=C(c2ccc(OCCCO)cc2)O[C@@H]1c1ccccc1`, the figures for the composite z-score (in test [1]; in the test with XIP peptide (Xip251-270)) were 0.0968 (inactive) and 0.598, respectively. For the same molecule, the z-score was -2.41 in test [2], -6.44 (inactive) in test [3], -0.401 (inactive) in test [4] and -0.24 (inactive) in test [5].

Turning to `C=C(CCCC)C(=O)CC[C@@H](OC(=O)c1cccnc1)c1ccccc1OCCO`, the values for the composite z-score (in test [1]; with XIP peptide (Xip251-270)) were -0.451 (inactive) and -0.0138, respectively. Further, the z-score is -3.08 in test [2], -3.61 (inactive) in test [3], -0.383 (inactive) in test [4] and -0.227 (inactive) in test [5].

In the case of `COC(=O)[C@@]1(Cc2ccccc2)[C@H]2c3cc(C(=O)N4CCCC4)n(Cc4ccsc4Br)c3C[C@H]2CN1C(=O)c1ccccc1`, the composite z-score in test [1] was 0.427 (inactive); in the test on XIP peptide (Xip251-270), 0.77. For the same molecule, the z-score in test [2] is -1.16; in test [3] it was -3.29 (inactive); in test [4] it was 0.17 (inactive); in test [5], 0.498 (inactive).

As to `CC[C@@H]1[C@H]2C3C(=O)N(CC)C(=O)C3CC(=O)[C@H]2[C@H](c2ccc(C)cc2)N1S(=O)(=O)c1ccc(C)cc1` (stereo partly specified), the composite z-score in test [1] is 0.117 (inactive); in the test on XIP peptide (Xip251-270), 0.643. Also, the z-score in test [2] was -0.915; in test [3], -4.84 (inactive); in test [4], 0.2 (inactive); in test [5], -0.264 (inactive).

As to `COC(=O)[C@@]1(Cc2ccc(OC)cc2)[C@H]2c3cc(C(=O)N(C)C)n(Cc4ccccc4)c3C[C@H]2CN1C(=O)c1ccccc1`, the composite z-score in test [1] is 0.0961 (inactive); in the test with XIP peptide (Xip251-270) it was -0.248. For the same molecule, the z-score was -0.921 in test [2], -0.853 (inactive) in test [3], -0.342 (inactive) in test [4] and -0.687 (inactive) in test [5].

As for `O=C(N1CCCCC1)[C@@]1(Cc2ccccc2)COC(c2ccc(OCCCO)cc2)=N1`, the figures for the composite z-score (in test [1]; in the test on XIP peptide (Xip251-270)) were 1.07 (inactive) and 0.819, respectively. Moreover, the z-score in test [2] was -1.77; in test [3], -5.09 (inactive); in test [4], -0.542 (inactive); in test [5] it was -0.344 (inactive).

`COc1ccc([Si](C)(C)[C@@H]2[C@@H](CC(=O)N3CCC[C@H]3CO)O[C@]3(C(=O)N(Cc4ccc(N5C(=O)c6cccc7cccc5c67)cc4)c4ccccc43)[C@H]2C)cc1`: the composite z-score in test [1] was 0.353 (inactive); in the test on XIP peptide (Xip251-270), 0.792. Also, the z-score in test [2] was -2.09; in test [3], -3.19 (inactive); in test [4], 0.48 (inactive); in test [5] it was 0.451 (inactive).

Take `COC(=O)[C@@]1(Cc2ccccc2)[C@H]2c3cc(C(=O)N4CCCC4)n(Cc4cc(F)cc5c4OCOC5)c3C[C@H]2CN1C(=O)c1ccccc1`: the values for the composite z-score (in test [1]; in the test with XIP peptide (Xip251-270)) were 0.766 (inactive) and 0.828, respectively. Also, the z-score in test [2] is -1.65; in test [3] it was -5.42 (inactive); in test [4], 0.189 (inactive); in test [5], 0.435 (inactive).

With `CCCC[C@@H]1C[C@H]1[C@@H](NC(=O)c1ccccc1)c1ccc(Cl)cc1`, the composite z-score in test [1] was -0.778 (inactive); with XIP peptide (Xip251-270), -2.03. Besides, the z-score in test [2] is -0.385; in test [3], -3.04 (inactive); in test [4], 0.413 (inactive); in test [5], -0.524 (inactive).

As for `COC(=O)c1c(CC[C@@H](CO)NC(=O)N[C@H](Cn2cc(-c3ccccc3C)nn2)C(C)C)oc(C(C)=O)c1C(=O)OC`, the composite z-score in test [1] is -0.0077 (inactive); in the test with XIP peptide (Xip251-270) it was -0.0163. For the same molecule, the z-score in test [2] is -1.85; in test [3], -0.127 (inactive); in test [4], 1.16 (inactive); in test [5] it was 0.823 (inactive).

The values above are taken from PubChem BioAssay.
